In the supplement of paper PMC10981050:
Structures can show the parent of a compound that is named as a salt.

The molecules below were run on OCI-AML2 (assay: cell viability relative to vehicle control; higher = less cytotoxic). Conditions: 10 µM; SRSF2 genotype: P95H/wt.
Outline: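 Screening covered the Selleck bioactive, kinase and epigenetic probe libraries, less identity-inconsistent compounds, on CRISPR-edited mutant clones and isogenic wild-type clones of four leukaemia lines. Cells, at 2000 per well in 50 µL medium, received a single 10 µM acoustically dispensed dose. After 48 h the supernatant was removed and CellTiter-Glo luminescence was read. Viability was analysed in Genedata Screener as percent of the on-plate vehicle control.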

SMILES | cell viability [%]
C[n+]1c2n(c(=O)c3ccccc31)CCc1c-2[nH]c2ccccc12 [Dehydroevodiamine hydrochloride] | 86.8
Cn1cc(C(=O)Nc2ccc3c(c2)OCCO3)c2ccccc2c1=O | 80.3
CC(CCC(=O)NCCS(=O)(=O)O)C1CCC2C3C(O)CC4CC(O)CCC4(C)C3CCC12C (configuration not stated) [Taurochenodeoxycholic acid] | 109
CC(C)c1nc(CN(C)C(=O)N[C@@H](CCN2CCOCC2)C(=O)N[C@H](CC[C@H](Cc2ccccc2)NC(=O)OCc2cncs2)Cc2ccccc2)cs1 [Cobicistat (GS-9350)] | 95
CO/N=C(\C(=O)N[C@@H]1C(=O)N2C(C(=O)O)=C(CSc3nnnn3C)CS[C@H]12)c1csc(N)n1 [Cefmenoxime hydrochloride] | 97.2
CCCCOc1nc(N)c2c(n1)N(Cc1cccc(CN3CCCC3)c1)CC(=O)N2 | 97.4
Cc1cc(/C=C2/SC(=S)NC2=O)c(C)n1-c1cccnc1 [Optovin] | 107
CN(C(Cc1ccc(OS(=O)(=O)c2cccc3cnccc23)cc1)C(=O)N1CCN(c2ccccc2)CC1)S(=O)(=O)c1cccc2cnccc12 (configuration not stated) | 75.7
CCCCCCCC(=O)CCc1ccc(O)c(OC)c1 [6-Paradol] | 94.1
CNC(=C[N+](=O)[O-])NCCSCc1ccc(CN(C)C)o1 [Ranitidine Hydrochloride] | 91
CC(C)(C)NC[C@H](O)COc1nsnc1N1CCOCC1 [Timolol Maleate] | 103
O=C(O)CCN1C(=O)/C(=C/c2ccc(-c3ccc([N+](=O)[O-])cc3)o2)SC1=S | 103
C[C@]12CC[C@@H]3c4ccc(O)cc4C[C@@H](CCCCCCCCC[S+]([O-])CCCC(F)(F)C(F)(F)F)[C@H]3[C@@H]1CC[C@@H]2O (some centres not stated) [Fulvestrant (Faslodex)] | 91.4
OC[C@@H](O)[C@@H](O[C@@H]1O[C@H](CO)[C@H](O)[C@H](O)[C@H]1O)[C@H](O)[C@@H](O)CO [Lactitol] | 91
CC(C)N(CCCNC(=O)Nc1ccc(C(C)(C)C)cc1)C[C@H]1O[C@@H](n2ccc3c(N)ncnc32)[C@H](O)[C@@H]1O | 84.3
c1ccc2[nH]c(-c3cscn3)nc2c1 [Thiabendazole] | 93.6
CN1[C@@H]2CC[C@H]1C[C@@H](OC(c1ccccc1)c1ccccc1)C2 [Benztropine mesylate] | 88
